# Source: PMC7862700, “An all-to-all approach to the identification of sequence-specific readers for epigenetic DNA modifications on cytosine”
# Experiments:
# Experiment in all cases: DAPPL (digital affinity profiling via proximity ligation, sequencing); 10 mM Tris-HCl pH 7.5, 50 mM NaCl, 1 mM DTT, 4% glycerol, room temperature, 30 min; GST-TFs on glutathione beads, 16-mer random dsDNA library, 0.1% formaldehyde crosslink after washing; high values mean tight binding
# FEV = biological target: T1, FEV (Homo sapiens, UniProt Q99581 1-238); details: protein: recombinant; tags: N-terminal GST; dsDNA, one strand shown
# T1 sequence: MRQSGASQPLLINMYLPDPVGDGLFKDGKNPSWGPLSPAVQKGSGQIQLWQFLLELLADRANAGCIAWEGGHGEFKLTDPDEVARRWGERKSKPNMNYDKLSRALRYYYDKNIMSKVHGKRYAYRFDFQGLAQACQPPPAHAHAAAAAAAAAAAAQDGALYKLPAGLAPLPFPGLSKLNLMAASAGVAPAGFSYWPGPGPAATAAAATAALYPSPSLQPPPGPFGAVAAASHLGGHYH
# Outline: (§1)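 A tag-only sample was pooled with DNA-barcoded human transcription factors that had been expressed in yeast as GST fusions and captured on glutathione beads. The pools were incubated for 30 min at room temperature with 200 nmole of a random double-stranded 16-mer DNA library in Tris/NaCl/DTT/glycerol buffer, then washed, crosslinked with 0.1% formaldehyde, proximity-ligated (BsaI/T4 ligase, 1 h, 37 °C), PCR-amplified and sequenced on an Illumina NextSeq500. Binding signal is each hexamer's read frequency for a factor divided by its frequency for the tag-only sample.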
# ETV5 = ETV5 (Homo sapiens, UniProt P41161 1-510); details: protein: recombinant; tags: N-terminal GST; dsDNA, one strand shown
# Outline: as §1
# HSF1 = HSF1 (Homo sapiens, UniProt Q00613 1-529); details: protein: recombinant; tags: N-terminal GST; chain copies: 3; dsDNA, one strand shown
# Outline: as §1
# SPIC = biological target: T2, SPIC (Homo sapiens, UniProt Q8N5J4 1-248); details: protein: recombinant; tags: N-terminal GST; dsDNA, one strand shown
# T2 sequence: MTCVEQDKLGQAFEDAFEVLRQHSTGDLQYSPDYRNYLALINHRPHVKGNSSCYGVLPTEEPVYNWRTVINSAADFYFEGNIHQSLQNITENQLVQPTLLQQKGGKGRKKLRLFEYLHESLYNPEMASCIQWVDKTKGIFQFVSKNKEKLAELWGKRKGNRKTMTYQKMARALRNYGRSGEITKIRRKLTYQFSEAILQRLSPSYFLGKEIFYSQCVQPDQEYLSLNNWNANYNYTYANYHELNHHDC
# Outline: as §1
# ELF4 = ELF4 (Homo sapiens, UniProt Q99607 1-663); details: protein: recombinant; tags: N-terminal GST; dsDNA, one strand shown
# Outline: as §1
# ELK4 = biological target: T3, ELK4 (Homo sapiens, UniProt P28324-2 1-405); details: protein: recombinant; tags: N-terminal GST; dsDNA, one strand shown
# T3 sequence: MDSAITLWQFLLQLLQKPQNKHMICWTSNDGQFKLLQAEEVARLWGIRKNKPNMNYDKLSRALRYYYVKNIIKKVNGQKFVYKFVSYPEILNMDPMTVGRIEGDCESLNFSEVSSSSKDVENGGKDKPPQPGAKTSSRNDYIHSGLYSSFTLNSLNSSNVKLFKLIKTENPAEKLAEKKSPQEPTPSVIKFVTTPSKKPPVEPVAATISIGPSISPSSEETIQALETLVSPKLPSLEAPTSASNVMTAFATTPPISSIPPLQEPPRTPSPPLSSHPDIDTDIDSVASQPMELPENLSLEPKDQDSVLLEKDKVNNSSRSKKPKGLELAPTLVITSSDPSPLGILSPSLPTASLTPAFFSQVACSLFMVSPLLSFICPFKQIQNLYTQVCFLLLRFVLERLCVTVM
# Outline: as §1
# ETV2 = biological target: T4, ETV2 (Homo sapiens, UniProt O00321 1-342); details: protein: recombinant; tags: N-terminal GST; dsDNA, one strand shown
# T4 sequence: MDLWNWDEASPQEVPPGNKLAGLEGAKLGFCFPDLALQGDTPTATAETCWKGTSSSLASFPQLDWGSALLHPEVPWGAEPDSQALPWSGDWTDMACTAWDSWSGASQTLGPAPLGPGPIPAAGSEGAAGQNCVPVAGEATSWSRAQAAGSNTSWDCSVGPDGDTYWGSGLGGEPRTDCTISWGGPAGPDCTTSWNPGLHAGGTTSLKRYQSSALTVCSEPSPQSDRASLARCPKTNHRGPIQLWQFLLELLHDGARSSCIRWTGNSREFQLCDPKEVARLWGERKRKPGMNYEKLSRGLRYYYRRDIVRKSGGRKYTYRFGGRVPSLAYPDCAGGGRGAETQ
# Outline: as §1
# ELF3 = biological target: T5, ELF3 (Homo sapiens, UniProt P78545 1-371); details: protein: recombinant; tags: N-terminal GST; dsDNA, one strand shown
# T5 sequence: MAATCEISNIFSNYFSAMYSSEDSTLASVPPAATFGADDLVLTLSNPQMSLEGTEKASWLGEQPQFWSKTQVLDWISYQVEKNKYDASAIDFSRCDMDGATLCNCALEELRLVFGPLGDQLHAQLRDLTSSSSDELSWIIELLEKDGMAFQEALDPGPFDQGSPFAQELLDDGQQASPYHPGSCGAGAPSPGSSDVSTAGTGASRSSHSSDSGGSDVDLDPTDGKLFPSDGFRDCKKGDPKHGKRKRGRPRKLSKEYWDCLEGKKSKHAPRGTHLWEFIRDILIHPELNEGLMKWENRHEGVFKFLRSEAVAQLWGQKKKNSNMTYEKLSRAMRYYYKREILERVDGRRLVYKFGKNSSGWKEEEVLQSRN
# Outline: as §1
# CRX = CRX (Homo sapiens, UniProt O43186 1-299); details: protein: recombinant; tags: N-terminal GST; dsDNA, one strand shown
# Outline: as §1
# ETV1 = ETV1 (Homo sapiens, UniProt P50549 1-477); details: protein: recombinant; tags: N-terminal GST; dsDNA, one strand shown
# Outline: as §1
# ERF = biological target: T6, ERF (Homo sapiens, UniProt P50548 1-548); details: protein: recombinant; tags: N-terminal GST; dsDNA, one strand shown
# T6 sequence: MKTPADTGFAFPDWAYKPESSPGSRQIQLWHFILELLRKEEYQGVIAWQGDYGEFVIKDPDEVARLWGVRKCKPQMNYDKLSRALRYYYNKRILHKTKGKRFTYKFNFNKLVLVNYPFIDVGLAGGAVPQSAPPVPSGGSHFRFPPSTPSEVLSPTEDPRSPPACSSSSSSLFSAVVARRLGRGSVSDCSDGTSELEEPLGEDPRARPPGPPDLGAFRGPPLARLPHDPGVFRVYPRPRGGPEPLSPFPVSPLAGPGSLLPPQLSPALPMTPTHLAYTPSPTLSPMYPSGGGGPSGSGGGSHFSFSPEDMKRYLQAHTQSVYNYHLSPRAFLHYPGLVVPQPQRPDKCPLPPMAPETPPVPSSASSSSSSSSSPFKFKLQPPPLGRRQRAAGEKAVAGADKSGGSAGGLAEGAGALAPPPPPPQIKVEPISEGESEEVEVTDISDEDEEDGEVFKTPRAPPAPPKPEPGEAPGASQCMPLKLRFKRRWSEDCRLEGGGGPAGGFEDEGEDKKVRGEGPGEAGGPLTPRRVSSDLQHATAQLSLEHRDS
# Outline: as §1
# ETV3L = biological target: T7, ETV3L (Homo sapiens, UniProt Q6ZN32 1-361); details: protein: recombinant; tags: N-terminal GST; dsDNA, one strand shown
# T7 sequence: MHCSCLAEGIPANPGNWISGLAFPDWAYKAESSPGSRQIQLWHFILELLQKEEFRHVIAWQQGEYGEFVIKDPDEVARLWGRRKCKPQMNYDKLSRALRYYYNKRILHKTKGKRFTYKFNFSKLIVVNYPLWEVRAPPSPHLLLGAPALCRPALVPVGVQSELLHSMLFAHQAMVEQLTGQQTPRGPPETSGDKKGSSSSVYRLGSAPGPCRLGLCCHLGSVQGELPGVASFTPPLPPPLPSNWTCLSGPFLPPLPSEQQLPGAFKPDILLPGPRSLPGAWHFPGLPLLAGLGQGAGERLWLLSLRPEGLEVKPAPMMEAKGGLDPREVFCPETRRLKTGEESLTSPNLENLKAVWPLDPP
# Outline: as §1
# ETS2 = biological target: T8, ETS2 (Homo sapiens, UniProt P15036 1-469); details: protein: recombinant; tags: N-terminal GST; dsDNA, one strand shown
# T8 sequence: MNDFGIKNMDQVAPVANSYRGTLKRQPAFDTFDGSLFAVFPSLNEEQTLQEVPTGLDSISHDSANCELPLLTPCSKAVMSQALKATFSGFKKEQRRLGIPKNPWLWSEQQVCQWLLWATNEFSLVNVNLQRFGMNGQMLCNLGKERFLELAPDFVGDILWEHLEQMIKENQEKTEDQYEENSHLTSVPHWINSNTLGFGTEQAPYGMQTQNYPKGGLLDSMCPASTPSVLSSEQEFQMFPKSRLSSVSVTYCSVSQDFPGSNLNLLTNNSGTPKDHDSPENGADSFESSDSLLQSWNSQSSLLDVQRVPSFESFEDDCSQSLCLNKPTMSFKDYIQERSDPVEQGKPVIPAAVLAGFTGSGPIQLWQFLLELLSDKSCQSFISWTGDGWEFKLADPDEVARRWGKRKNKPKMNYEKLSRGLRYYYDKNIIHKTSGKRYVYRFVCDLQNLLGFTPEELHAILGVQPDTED
# Outline: as §1
# SPDEF = biological target: T9, SPDEF (Homo sapiens, UniProt O95238 1-335); details: protein: recombinant; tags: N-terminal GST; dsDNA, one strand shown
# T9 sequence: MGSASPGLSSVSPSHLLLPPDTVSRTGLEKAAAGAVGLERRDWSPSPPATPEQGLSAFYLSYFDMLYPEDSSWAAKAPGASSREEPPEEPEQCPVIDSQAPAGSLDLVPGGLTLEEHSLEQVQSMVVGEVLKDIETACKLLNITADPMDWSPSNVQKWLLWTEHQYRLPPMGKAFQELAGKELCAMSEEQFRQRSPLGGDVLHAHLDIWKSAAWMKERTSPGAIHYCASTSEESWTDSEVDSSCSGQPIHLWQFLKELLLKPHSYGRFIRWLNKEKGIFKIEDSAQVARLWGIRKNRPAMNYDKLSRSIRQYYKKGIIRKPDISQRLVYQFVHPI
# Outline: as §1
# ETV7 = biological target: T10, ETV7 (Homo sapiens, UniProt Q9Y603 1-341); details: protein: recombinant; tags: N-terminal GST; dsDNA, one strand shown
# T10 sequence: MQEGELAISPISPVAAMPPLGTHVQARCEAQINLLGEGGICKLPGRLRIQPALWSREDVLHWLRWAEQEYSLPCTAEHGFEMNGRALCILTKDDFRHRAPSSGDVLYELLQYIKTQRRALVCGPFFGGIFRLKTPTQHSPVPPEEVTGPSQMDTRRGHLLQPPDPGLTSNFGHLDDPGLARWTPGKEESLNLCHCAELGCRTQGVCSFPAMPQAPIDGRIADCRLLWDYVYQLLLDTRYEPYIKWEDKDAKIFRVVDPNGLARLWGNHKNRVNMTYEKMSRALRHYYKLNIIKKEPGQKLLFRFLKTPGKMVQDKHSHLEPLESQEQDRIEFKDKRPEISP
# Outline: as §1
# ELF5 = biological target: T11, ELF5 (Homo sapiens, UniProt Q9UKW6-2 1-255); details: protein: recombinant; tags: N-terminal GST; dsDNA, one strand shown
# T11 sequence: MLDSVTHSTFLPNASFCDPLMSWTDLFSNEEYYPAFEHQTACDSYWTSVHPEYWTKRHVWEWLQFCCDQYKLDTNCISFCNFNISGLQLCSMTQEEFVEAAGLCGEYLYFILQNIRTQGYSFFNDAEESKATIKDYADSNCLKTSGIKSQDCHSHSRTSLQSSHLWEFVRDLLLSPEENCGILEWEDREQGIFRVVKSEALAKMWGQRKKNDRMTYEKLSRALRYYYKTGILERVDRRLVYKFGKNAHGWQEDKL
# Outline: as §1
# ETV3 = biological target: T12, ETV3 (Homo sapiens, UniProt P41162-2 1-143); details: protein: recombinant; tags: N-terminal GST; dsDNA, one strand shown
# T12 sequence: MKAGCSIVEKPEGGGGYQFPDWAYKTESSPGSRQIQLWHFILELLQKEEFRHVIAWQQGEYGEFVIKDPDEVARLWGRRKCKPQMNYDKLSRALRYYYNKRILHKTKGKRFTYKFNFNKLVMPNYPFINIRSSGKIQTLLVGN
# Outline: as §1
# ETV6 = ETV6 (Homo sapiens, UniProt P41212 1-452); details: protein: recombinant; tags: N-terminal GST; dsDNA, one strand shown
# Outline: as §1
# Chain of CRX (O43186 whole entry): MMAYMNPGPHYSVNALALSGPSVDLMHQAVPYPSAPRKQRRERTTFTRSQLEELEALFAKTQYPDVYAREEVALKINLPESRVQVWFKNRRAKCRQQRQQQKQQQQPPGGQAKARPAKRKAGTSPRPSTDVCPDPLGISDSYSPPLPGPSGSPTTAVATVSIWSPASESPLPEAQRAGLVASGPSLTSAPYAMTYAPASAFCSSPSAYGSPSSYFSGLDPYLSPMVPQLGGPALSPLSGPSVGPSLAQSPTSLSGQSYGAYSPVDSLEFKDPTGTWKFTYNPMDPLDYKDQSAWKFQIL
# Chain of ELF4 (Q99607 whole entry): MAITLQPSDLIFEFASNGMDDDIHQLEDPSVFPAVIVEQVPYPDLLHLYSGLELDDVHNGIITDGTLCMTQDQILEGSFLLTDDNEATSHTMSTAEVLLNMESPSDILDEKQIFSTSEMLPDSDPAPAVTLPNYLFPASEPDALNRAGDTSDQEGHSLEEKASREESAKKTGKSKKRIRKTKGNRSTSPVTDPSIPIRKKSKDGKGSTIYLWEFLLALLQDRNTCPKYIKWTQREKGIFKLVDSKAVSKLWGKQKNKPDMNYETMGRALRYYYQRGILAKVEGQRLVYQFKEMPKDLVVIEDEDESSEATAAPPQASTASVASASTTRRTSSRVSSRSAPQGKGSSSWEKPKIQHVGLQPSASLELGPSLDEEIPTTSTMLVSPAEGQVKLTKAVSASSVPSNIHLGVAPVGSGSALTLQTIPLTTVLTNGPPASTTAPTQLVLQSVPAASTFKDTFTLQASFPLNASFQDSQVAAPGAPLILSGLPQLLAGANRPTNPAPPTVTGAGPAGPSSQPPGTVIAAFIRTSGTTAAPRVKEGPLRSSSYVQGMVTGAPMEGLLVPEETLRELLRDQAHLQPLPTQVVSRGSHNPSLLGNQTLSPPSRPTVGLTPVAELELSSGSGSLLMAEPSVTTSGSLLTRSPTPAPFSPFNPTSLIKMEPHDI
# Chain of ETV5 (P41161 whole entry): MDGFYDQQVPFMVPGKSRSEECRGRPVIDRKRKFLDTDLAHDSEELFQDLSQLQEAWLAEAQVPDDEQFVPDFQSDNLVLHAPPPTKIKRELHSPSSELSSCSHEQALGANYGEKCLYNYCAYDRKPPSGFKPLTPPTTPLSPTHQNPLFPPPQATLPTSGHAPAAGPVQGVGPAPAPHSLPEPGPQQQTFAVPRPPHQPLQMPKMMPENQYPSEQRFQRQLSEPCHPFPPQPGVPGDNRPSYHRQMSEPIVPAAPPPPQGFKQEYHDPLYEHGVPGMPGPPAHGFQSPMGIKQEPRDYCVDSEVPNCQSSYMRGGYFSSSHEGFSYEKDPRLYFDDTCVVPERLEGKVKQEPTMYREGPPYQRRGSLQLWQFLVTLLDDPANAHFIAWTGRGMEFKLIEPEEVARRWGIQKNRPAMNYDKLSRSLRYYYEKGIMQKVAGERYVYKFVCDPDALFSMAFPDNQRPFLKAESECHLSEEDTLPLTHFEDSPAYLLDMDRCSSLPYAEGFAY
# Chain of HSF1 (Q00613 whole entry): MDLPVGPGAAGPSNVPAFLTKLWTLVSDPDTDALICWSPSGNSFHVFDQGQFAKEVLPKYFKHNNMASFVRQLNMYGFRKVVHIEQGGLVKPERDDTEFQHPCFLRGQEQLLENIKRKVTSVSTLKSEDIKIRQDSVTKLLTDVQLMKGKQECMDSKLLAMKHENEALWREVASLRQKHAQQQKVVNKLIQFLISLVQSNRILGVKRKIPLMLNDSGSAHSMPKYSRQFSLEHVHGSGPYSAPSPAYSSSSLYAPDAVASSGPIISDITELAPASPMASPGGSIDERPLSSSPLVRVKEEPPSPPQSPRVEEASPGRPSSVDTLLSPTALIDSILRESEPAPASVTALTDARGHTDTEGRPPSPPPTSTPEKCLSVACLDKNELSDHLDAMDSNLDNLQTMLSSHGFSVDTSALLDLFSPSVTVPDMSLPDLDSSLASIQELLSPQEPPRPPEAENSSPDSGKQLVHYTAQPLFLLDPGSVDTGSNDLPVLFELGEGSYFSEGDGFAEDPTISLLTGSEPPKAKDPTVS
# Chain of ETV1 (P50549 whole entry): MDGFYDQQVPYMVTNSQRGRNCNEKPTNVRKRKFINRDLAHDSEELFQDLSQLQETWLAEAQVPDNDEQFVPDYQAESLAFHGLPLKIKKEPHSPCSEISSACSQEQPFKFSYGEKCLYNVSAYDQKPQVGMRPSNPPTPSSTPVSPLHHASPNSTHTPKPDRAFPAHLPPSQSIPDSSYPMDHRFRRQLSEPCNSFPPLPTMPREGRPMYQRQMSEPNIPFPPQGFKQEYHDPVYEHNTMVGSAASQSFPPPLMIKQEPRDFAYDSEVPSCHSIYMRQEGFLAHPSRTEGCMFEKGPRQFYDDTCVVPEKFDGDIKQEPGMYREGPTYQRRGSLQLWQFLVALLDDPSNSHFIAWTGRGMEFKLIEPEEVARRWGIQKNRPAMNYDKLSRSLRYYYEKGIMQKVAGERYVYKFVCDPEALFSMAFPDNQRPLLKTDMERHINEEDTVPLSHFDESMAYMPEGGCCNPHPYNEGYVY
# Chain of ETV6 (P41212 whole entry): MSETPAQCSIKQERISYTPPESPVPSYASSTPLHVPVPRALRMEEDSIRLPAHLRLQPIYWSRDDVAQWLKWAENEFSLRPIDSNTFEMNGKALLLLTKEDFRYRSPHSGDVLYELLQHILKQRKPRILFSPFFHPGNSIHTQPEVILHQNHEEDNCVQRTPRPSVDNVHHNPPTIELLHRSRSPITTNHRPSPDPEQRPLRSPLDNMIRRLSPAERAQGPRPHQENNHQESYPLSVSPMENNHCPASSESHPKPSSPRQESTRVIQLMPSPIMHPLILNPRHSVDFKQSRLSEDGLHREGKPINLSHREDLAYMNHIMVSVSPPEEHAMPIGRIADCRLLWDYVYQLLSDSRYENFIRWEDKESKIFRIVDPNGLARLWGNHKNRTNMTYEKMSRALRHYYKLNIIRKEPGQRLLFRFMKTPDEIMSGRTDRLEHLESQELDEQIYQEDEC
sequence,measurement,setting,value
GCTTAT,binding signal,FEV,"1.21 fold enrichment (6-mer frequency, TF over GST control)"
same,binding signal,ETV5,"1.23 fold enrichment (6-mer frequency, TF over GST control)"
same,binding signal,HSF1,"1.89 fold enrichment (6-mer frequency, TF over GST control)"
same,binding signal,SPIC,"1.42 fold enrichment (6-mer frequency, TF over GST control)"
same,binding signal,ELF4,"1.23 fold enrichment (6-mer frequency, TF over GST control)"
same,binding signal,ELK4,"1.28 fold enrichment (6-mer frequency, TF over GST control)"
same,binding signal,ETV2,"1.11 fold enrichment (6-mer frequency, TF over GST control)"
same,binding signal,ELF3,"1.29 fold enrichment (6-mer frequency, TF over GST control)"
same,binding signal,CRX,"2.89 fold enrichment (6-mer frequency, TF over GST control)"
same,binding signal,ETV1,"1.35 fold enrichment (6-mer frequency, TF over GST control)"
same,binding signal,ERF,"1.31 fold enrichment (6-mer frequency, TF over GST control)"
same,binding signal,ETV3L,"1.23 fold enrichment (6-mer frequency, TF over GST control)"
same,binding signal,ETS2,"1.36 fold enrichment (6-mer frequency, TF over GST control)"
same,binding signal,SPDEF,"1.43 fold enrichment (6-mer frequency, TF over GST control)"
same,binding signal,ETV7,"1.43 fold enrichment (6-mer frequency, TF over GST control)"
same,binding signal,ELF5,"1.15 fold enrichment (6-mer frequency, TF over GST control)"
same,binding signal,ETV3,"1.2 fold enrichment (6-mer frequency, TF over GST control)"
same,binding signal,ETV6,"1.23 fold enrichment (6-mer frequency, TF over GST control)"
